Among all 360,000 compounds or so, about 1,100 (0.31%) were called active. No stated cut-off is given here; in the data, active means activity change below about -80%; inconclusive means mostly about -51% to -80%; inactive means weaker than that. This excerpt belongs to a sample that is enriched for actives.
The compounds below were run against RAC-alpha serine/threonine-protein kinase (Homo sapiens) (UniProt P31749) (assay: HTS Assay for Inhibitors of Akt Phophorylation: Primary Screen). Details: Neuro2A IGF-stimulated pAkt S473 HTRF, 20 min; at 50 µM, active compounds read low.
From the text: The serine/threonine protein kinase Akt (protein kinase B) regulates various cellular processes, including cell survival, growth, proliferation, migration and differentiation. It has been well established that Akt is activated through two essential steps involving membrane translocation and phosphorylation. Cytosolic Akt is recruited to the plasma membrane via the interaction between the PH domain and membrane PIP3 produced by phosphoinositide-3 kinase (PI3K) upon growth factor receptor stimulation. The membrane-Akt interaction results in conformational changes of Akt, enabling its activation through phosphorylation at T308 in the kinase domain and at S473 in the C-terminal hydrophobic motif by PDK1 and mTOR-rictor complex (mTORC2), respectively. […] These findings indicate that S473 phosphorylation, as an important modulator of Akt activation, may be a valuable drug target for cell growth, survival, proliferation and differentiation. These inhibitors also may have significant therapeutic potential with fewer side effects, especially for the conditions involving hyperactive Akt signaling, such as cancer and Alzheimer's disease.
To this end, a miniaturized assay was developed to be screened against the Molecular Libraries Small Molecule Repository (MLSMR).
NIH Chemical Genomics Center [NCGC]
NIH Molecular Libraries Probe Centers Network [MLPCN]
Assay Submitter (PI): Hee-Yong Kim, National Institute on Alcohol Abuse and Alcoholism
3 uL of Neuro2A cell suspension in DMEM containing 0.5% FBS and […] antibiotics mix was plated in a white solid bottom tissue culture-treated 1536-well plate (Greiner Bio-One, Monroe, NC) at 4,500 cells per well and incubated overnight at 37 deg C. 23 nL/well of compound solutions in DMSO was added with Pintool transfer (Kalypsis, San Diego, CA) at single […] final concentration. Then, the cells were stimulated with 1.5 uL of IGF (6 nM final concentration) and incubated at 37 deg C for 20 min. The reaction was terminated by the addition of 1.5 uL blocking reagent mixed with lysis buffer (1:25 correspondingly) provided with HTRF(R) Phospho Akt (Ser473) kit (Cisbio US, Bedford, MA), with following incubation for 50 min at ambient temperature. The detection HTRF conjugates from the kit were prepared according to the protocol, pre-mixed 1:1 prior to dispensing, and 2 uL/well was added with BioRAPTR FRD dispenser (Beckman Coulter). The assay plates were incubated for 24 hours at ambient temperature, and the HTRF fluorescence was measured using Envision plate reader (PerkinElmer) with excitation at 330nm, emission at 615nm (Eu(3)-Cryptate donor signal) and 665nm (d2 acceptor signal). The ratio of […] was calculated for each well.
On the % scale 0 is the no-effect control and ±100 the full control effect.

SMILES	activity change
OCCC#Cc1ccc(N2C(c3ccsc3)=Cc3ccc(F)cc3C2c2c[nH]c3ccccc23)cc1 (stereo unspecified)	inactive
CC(=O)c1c(C)[nH]c(C(=O)N2CCN(S(=O)(=O)c3ccc(F)c(F)c3)CC2)c1C	inactive
C=C1C(=O)OC2C1CCC(C)=CCCC1(C)OC21 (stereo unspecified)	inactive
Cc1ccc(-c2nc(C#N)c(NCCCn3ccnc3)o2)cc1	inactive
Cc1ccc(-c2c3c(=O)n(C)c(=O)n(C)c3cn2-n2cnnc2)cc1	-111% (active)
CSCCC(C(=O)NC(C)(C)C)n1c(-c2ccccc2)nc2ccccc21 (stereo unspecified)	inactive
Cc1cccc(C(=O)Nc2ccc(C(=O)/C=C/c3cccs3)cc2)c1	-121% (active)
CCC(C(=O)Nc1c(C)cccc1C)n1c(-c2cc(C)cs2)nc2ccccc21 (stereo unspecified)	inactive
Cc1cccc(NC(=O)C2CCCN(C(=O)Nc3ccc(F)cc3)C2)c1C (stereo unspecified)	inactive
Cc1ccc(OCc2nc(C#N)c(N3CCCC3)o2)cc1	-113% (active)
CCCCOCCCNC(=O)C[C@@H]1C[C@@]2(C(=O)OCC)CCCC=C2N(CCC2=CCCCC2)C1=O	inactive
Cn1c(=O)c2c(-c3cccc(Br)c3)c(C#N)c(N)nc2n(C)c1=O	inactive
O=C(NCc1ccccc1Cl)c1csc2c1CCCCC2	-106% (active)
C=CCNC(=O)CCCOc1cccc(C)c1	3.56% (inactive)
CC(C)c1nc(SCC(=O)Nc2cccc(C(=O)O)c2)c2c3c(sc2n1)CCCC3	inactive
CN(C(=O)C1CCN(c2ncnc3c2nc2n3CCCCC2)CC1)C1CCCCC1	inactive
Cc1[nH]c(=O)c(C(=O)/C=C/c2ccccc2)c2c1CCCC2	-93.4% (active)
O=C(COC(=O)Cc1ccc(Cl)cc1Cl)NCc1ccco1	inactive
CS(=O)(=O)N(CC(=O)N1CCc2ccccc2C1)c1ccc(Br)cc1	inactive
Cc1ccc2c(C)c(C(=O)N3CCN(c4ccncc4)CC3)oc2c1C	inactive
CC(C)CN1C(=O)CN(S(C)(=O)=O)CC1(C)C(=O)NCc1ccccc1 (stereo unspecified)	inactive
NC(=O)c1c(NC(=O)CSc2nnc(-c3ccco3)n2N)sc2c1CCCC2	inactive
O=C(C(=O)N1CCC(c2ccccc2)CC1)c1ccccc1	inactive
NC(=NC(=O)c1ccccc1)N1CCOCC1	inactive
CC1(C(=O)NS(=O)(=O)c2cccc(F)c2)CCN1C(=O)Cc1cc(F)ccc1F (stereo unspecified)	inactive
CC(C)(C)n1nc2c(c1NC(=O)c1ccc(S(=O)(=O)N3CCCC3)cc1)CS(=O)C2 (stereo unspecified)	inactive

SMILES	activity change
COC(=O)[C@@]12C[C@@H](CC(=O)N3CCCCC3)C(=O)N(Cc3ccc4c(c3)OCO4)C1=CCC(C)(C)C2	inactive
CC1CCCCC1NC(=O)CCS(=O)(=O)c1cccc2nonc12 (stereo unspecified)	-123% (active)
COC(=O)c1c(NC(=O)CCN2CCOCC2)sc2c1CCCC2	inactive
C=CCNc1nnc(C)c2ccccc12	-110% (active)
Cc1ccc(C(=O)Nc2c(-c3ccccc3)[nH][nH]c2=O)cc1	inactive
Cc1cccc(-n2c(Cc3cc(=O)[nH]c(=O)[nH]3)nnc2SC(C)C)c1	inactive
CC1(C(=O)Nc2ccc3c(c2)OCCO3)CN(S(C)(=O)=O)CC(=O)N1Cc1cccc(F)c1 (stereo unspecified)	inactive
Cc1[nH]c2ccccc2c1C(=O)c1cc([C@H](NC(=O)OC(C)(C)C)C(C)C)sc1N	inactive
Cc1onc(-c2ccccc2)c1C(=O)N=C(N)c1ccc(Cl)cc1	inactive
COc1ccccc1NC(=O)C1CCCN1S(=O)(=O)c1ccc(Cl)cc1 (stereo unspecified)	inactive
CCOc1ccccc1NC(=O)CCS(=O)(=O)c1cccc2nsnc12	inactive
N#Cc1ccc(C(C(=O)NCc2ccccc2)n2c(=O)c(-c3ccco3)nc3ccccc32)cc1 (stereo unspecified)	inactive
COc1ccc(OCC(=O)NCCc2ccc(S(N)(=O)=O)cc2)cc1	-119% (active)
COc1ccccc1NC(=O)C1CCN(C(=O)c2ccc(C(C)(C)C)cc2)CC1	inactive
CC1(C(=O)NCc2ccccc2)CSCC(=O)N1CCCN1CCOCC1 (stereo unspecified)	inactive
COc1ccc(C(=O)C(OP(=O)(OC)OC)c2ccccc2OC)cc1 (stereo unspecified)	inactive
COc1cccc(-n2cc3c(c2-c2ccccc2)c(=O)n(C)c(=O)n3C)c1	-16.8% (inactive)
COCCNC(=O)Cn1cc(C(=O)c2cccs2)c2ccccc21	-3.12% (inactive)
COc1ccc(NC(=O)C(c2ccncc2)n2c(=O)c(-c3cc4ccccc4[nH]3)nc3ccccc32)cc1 (stereo unspecified)	inactive
Cc1ccc(S(=O)(=O)N(CC(=O)N2CCc3ccccc3C2)c2cccc(Cl)c2)cc1	inactive
CCC(c1nc2ccccc2[nH]1)n1c(=O)c(-c2cccs2)nc2ccccc21 (stereo unspecified)	inactive
COc1ccccc1N1CCN(C(=O)CSc2ncnc3c2cnn3-c2ccc(C)c(C)c2)CC1	inactive
COc1ccc(-n2ncc3c(N4CCc5ccccc54)ncnc32)cc1	-95.4% (active)
COC(=O)C1(C(=O)OC)C[C@H](c2ccccc2)N(Cc2ccccc2OC)[C@@H]1c1ccccc1	inactive
CCc1ccc2c(c1)cc(CN(C(=S)Nc1ccccc1Cl)C1CC1)c1nnnn12	-83.6% (active)
Cc1cccc(NC(=O)Cn2cc(C(=O)c3ccco3)c3ccccc32)c1	11.5% (inactive)

SMILES	activity change
CCOC(=O)c1c(NC(=O)CCCN2CCOCC2)sc2c1CC(C)(C)OC2	inactive
O=C(CN1C(=O)CCS(=O)(=O)c2ccccc21)NCc1ccc(F)cc1	11.8% (inactive)
COc1c(Br)cc2c(C)c(C(=O)N3CCOCC3)oc2c1Br	-114% (active)
CC1=NN(C(C)C)C(=O)C1	-118% (active)
CC(=O)NS(=O)(=O)c1ccc(NC(=O)/C=C/c2ccccc2Cl)cc1	inactive
CSc1nc2c(c(=O)[nH]1)C(c1cccc(Cl)c1Cl)CC(=O)N2 (stereo unspecified)	inactive
Cc1ccccc1NC(=O)c1ccccc1	-122% (active)
NS(=O)(=O)c1ccc(NC(=S)NC(=O)c2cccnc2)cc1	inactive
Cc1nonc1NC(=O)CSc1nc2ccccc2cc1C#N	inactive
CCOC(=O)[C@]12CCCC=C1N(CCC1=CCCCC1)C(=O)[C@H](CC(=O)NCCCOC)C2	inactive
COC(=O)[C@@]12C[C@@H](CC(=O)NCc3cccc(C(F)(F)F)c3)C(=O)N(Cc3ccco3)C1=CCC(C)(C)C2	inactive
COc1ccc2ccccc2c1CNCc1ccccn1	inactive
CCn1cc(C(=O)N2CC(C)CC(C)C2)c(=O)c2cc(S(=O)(=O)N3CCCC3)ccc21 (stereo unspecified)	inactive
CC(=O)Cc1nsc(NC(=O)c2csc3c2CCCC3)n1	-104% (active)
C=CCNc1nc(C)nc(OC)n1	inactive
Cc1cccc(C(=O)OC(C)CN2CCN(C)CC2)c1 (stereo unspecified)	inactive
CCOC(=O)c1cc2cc(C)ccc2[nH]1	inactive
COc1nc(OC)nc(N(C)CCO)n1	-113% (active)
Cc1cc(C)cc(NC(=O)N2CCC(NC(=O)c3ccc(F)cc3)CC2)c1	-96.8% (active)
Cc1ccc(Nc2nc(-c3ccc(O)cc3O)cs2)nc1	inactive
Cc1ccc(N(C(=O)CNC(=O)c2ccco2)C(C(=O)NC2CCCC2)c2ccncc2)cc1 (stereo unspecified)	inactive
Cc1ccc(C(=O)NC2CCN(C(=O)Nc3ccc(F)cc3)CC2)cc1	inactive
O=C(O)CCSc1nnc(-c2ccccc2)n1-c1ccccc1	-109% (active)
COC(=O)[C@@]12C[C@@H](CC(=O)NCCCCc3ccccc3)C(=O)N(CCc3ccc(OC)c(OC)c3)C1=CCC(C)(C)C2	inactive
Cc1ccc2nc(Nc3ncc4c(n3)CC(C)(C)CC4=O)nc(C)c2c1	inactive
Brc1ccc(-c2csc(N/N=C/c3cccnc3)n2)cc1	inactive

SMILES	activity change
Cc1ccnc(NC(=O)CCC(=O)N(CC(=O)NCc2ccccc2)Cc2ccco2)c1	inactive
COCCN1C(=O)c2oc3c(C)cc(C)cc3c(=O)c2C1c1cccc(O)c1 (stereo unspecified)	-117% (active)
COc1ccc(-c2cc3c(c4c2ccn4C)C2CCC3C2)cn1 (stereo unspecified)	inactive
COc1ccc(S(=O)(=O)N[C@@H]2C=C[C@@H](CC(=O)N3CCc4ccccc4C3)O[C@@H]2CO)cc1	inactive
CC(=O)C[C@@H]1OC[C@H](C)N1S(=O)(=O)c1ccc(C)cc1	inactive
CC(=O)OCc1cc2cc(C)ccc2[nH]c1=O	-102% (active)
O=C(COC(=O)CCC(=O)c1cccs1)NCc1ccco1	-115% (active)
CC(C)N1C(=O)c2ccccc2NC(=O)C1C(=O)NCc1cccs1 (stereo unspecified)	inactive
CN(C)c1ccc(Nc2c3c4c(cccc4n(C)c2=O)C(=O)c2ccccc2-3)cc1	inactive
Cc1nc2c(c(C)nn2-c2ccccc2)c(C)c1C	inactive
CCN(CC)C(=O)CSc1ncnc2c1cnn2-c1ccccc1	-110% (active)
CC1(C(=O)NCc2ccccc2)CN(S(C)(=O)=O)CC(=O)N1CC(F)(F)F (stereo unspecified)	inactive
CCc1nc2sc3c(Cl)ncnc3c2c2c1CCCC2	inactive
O=c1[nH]n2c(=O)c3c([nH]c2c1N=Nc1ccccc1)CCC3	inactive
COC(=O)C[C@H]1C=C[C@@H](NS(=O)(=O)c2ccc(C)cc2)[C@@H](CO)O1	inactive
Nc1nc2ncccn2c1-c1ccccc1	inactive
CCOC(=O)[C@]12CCCC=C1N(CCC1=CCCCC1)C(=O)[C@H](CC(=O)N1CCSCC1)C2	inactive
Cc1cccc(NC(=O)C2CCCN2S(=O)(=O)c2ccc(F)cc2)c1C (stereo unspecified)	-118% (active)
C=CCNc1nnc(SCC(=O)N2CCCCC2)c2ccccc12	4.07% (inactive)
C=CCNC(=O)CC12CC3CC(C1)CC(CC(=O)NCC=C)(C3)C2	inactive
Cc1cccc(NC(=O)COC(=O)CCc2ccccc2)c1C	inactive
Cc1cccc(NC(=O)CSC(N)=O)c1C	-113% (active)
COC(=O)[C@@]12C[C@@H](CC(=O)NCCCCc3ccccc3)C(=O)N(Cc3ccccc3)C1=CCC(C)(C)C2	inactive

From PubChem BioAssay AID651550 (National Center for Advancing Translational Sciences (NCATS), 2012)
